Experimental findings from PubChem BioAssay AID488859 (Sanford-Burnham Center for Chemical Genomics, 2010) are described below.

For orientation: inhibition means the relative decrease from the control value, in per cent.

The structures appear in SMILES notation. In all, about 1,400 compounds went through this assay and about 970 (69%) were called active. Not shown: some 5% with an inconclusive outcome. So high a share suggests a set chosen from earlier hits. The list is a sample of the results. Unmarked numbers belong to inactive results. Rule as the data show it: active = inhibition above about 45%; inconclusive = no clear call, values can overlap the other calls; inactive = below that.

The target in this assay is Ubiquitin-conjugating enzyme E2 N (Homo sapiens) (UniProt P61088). Description: retested blockers of UBC13 chain formation – biochemical, TR-FRET, single concentration, confirmation (AID 488859). The settings on record: UBC13 polyubiquitination, at 10 µM, stronger effect = higher value. A general note: In TR-FRET formats the signal depends on donor and acceptor labels being close together.
Chain of Ubiquitin-conjugating enzyme E2 N (Homo sapiens) (P61088 whole entry, looked up): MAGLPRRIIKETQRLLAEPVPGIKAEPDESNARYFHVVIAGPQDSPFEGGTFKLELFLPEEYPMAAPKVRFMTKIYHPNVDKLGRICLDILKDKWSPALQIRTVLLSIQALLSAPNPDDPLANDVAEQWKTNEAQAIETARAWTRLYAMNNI
In the case of `Cc1cccc(OCC(O)CN2CCN(CCN3C(=O)c4cccc5cccc(c45)C3=O)CC2)c1C` (stereo unspecified), the inhibition was 101% (active).
For the compound `COc1ccccc1NC(=O)CSc1nnc(-c2ccoc2C)n1CCc1ccccc1`, the inhibition is 94.4% (active).
`COc1ccc(-n2nnnc2-c2nc3ccccc3s2)cc1`: the inhibition is 51.1% (active).
`Cc1ccc(C(=O)N/C(=C/c2ccc(-c3cccc([N+](=O)[O-])c3)o2)C(=O)NCCCN(C)C)cc1`: the inhibition is 78% (active).
With `C=C1c2c(Cl)ccc(O)c2C(O)=C2C(=O)[C@]3(O)C(O)=C(C(N)=O)C(=O)[C@@H](N(C)C)[C@@H]3[C@@H](O)C12` (stereo partly specified), the inhibition is 50.8% (active).
For the compound `Cc1c(CN2CCC(CO)(CCOc3ccccc3)CC2)[nH]c2ccc(Cl)cc12`, the inhibition was 74% (active).
Next, `CCOc1ccc(N(C(=O)c2snc(C(N)=O)c2N)C(C(=O)NCC2CCCO2)c2c[nH]c3ccccc23)cc1` (stereo unspecified): 100% (active).
Turning to `CCOC(=O)c1ccc(NC(=O)c2nc[nH]c2C(=O)NCc2ccccc2)cc1`, the inhibition was 25.1%.
On to `O=c1cc(CO)oc(C(Nc2cccc(C(F)(F)F)c2)c2ccccn2)c1O` (stereo unspecified), for which the inhibition was 88.9% (active).
Regarding `c1ccc(C[C@H]2CNCCN2CCC23CC4CC(CC(C4)C2)C3)cc1`, the inhibition was 42.5%.
With `CN1CCN(CCCNC(=O)c2ccc(/C=C3\Oc4ccccc4N(Cc4ccc(Cl)cc4)C3=O)cc2)CC1`, the inhibition is 111% (active).
Take `C#CCOCCOCCOCCNc1nc(N2CCN(C(=O)CCCCCCCCCCNC(=O)[C@H]([C@@H](C)CC)n3cc(CCCCN=C(N)N)nn3)CC2)nc(N2CCN(C(=O)CCCCCCCCCCNC(=O)[C@H](CO)n3cc(CCCSC)nn3)CC2)n1`: the inhibition is 121% (active).
With `CCOC(=O)c1cccc(NS(=O)(=O)c2c(C(=O)N3CCCCCC3)c(C)n(C)c2C)c1`, the inhibition is 43.9%.
Turning to `CN(C)CC(O)COc1ccc(C(C)(C)c2ccc(OCC(O)CN(C)C)cc2)cc1` (stereo unspecified), the inhibition is 60.5% (active).
Consider `CN(C)CCCN(C(=O)c1ccc(S(=O)(=O)N2CCCCCC2)cc1)c1nc2ccc(Br)cc2s1`, for which the inhibition is 107% (active).
Take `OCCNc1nc(Nc2ccc(Cl)c(Cl)c2)nc2ccccc12`: the inhibition was 92% (active).
`COc1ccc2sc(-c3ccc(S(C)(=O)=O)cc3)c(C#Cc3cncn3C)c2c1`: the inhibition is 29.5%.
For the compound `CSCCC(NC(=O)c1ccc(Cl)cc1Cl)C(=O)NNC(=O)c1csc(N2CCOCC2)n1` (stereo unspecified), the inhibition was 55.6% (active).
Next, `CN1CCC(CN)(N2CCN(c3ccccc3)CC2)CC1`: 48.6% (active); `Cc1ccc(N(C(=O)c2snc(C(N)=O)c2N)C(C(=O)NCC2CCCO2)c2c[nH]c3ccccc23)cc1` (stereo unspecified): 70.6% (active); `C#CCOCCOCCOCCNc1nc(N2CCN(C(=O)C([C@@H](C)CC)n3cc(C(N)COC(=O)C(F)(F)F)nn3)CC2)nc(N2CCN(C(=O)[C@H](CCCCN)n3cc(C(N)CC(C)C)nn3)CC2)n1` (stereo partly specified): 103% (active).
